Experimental data from PubChem BioAssay (NCI).
This is part of a sample that, as a whole, favours compounds with a hit. Of some 83,000 tested, about 20% had one in any assay.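 Percent growth is the endpoint: 0 to 100 indicates growth inhibition (40 means 60% inhibition), 0 means no net growth, and negative values indicate cell death.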 A number with no mark means an inactive call. Calls of active or inactive are those of the source.

Each molecule was assayed on KM12 colon (assay: NCI-60 one-dose screen, 48 h (100 = growth as untreated, 0 = no growth, -100 = all killed)). Details: 10 µM unless noted.
Procedure: Growth inhibition of the KM12 human tumor cell line is measured as a screen for anti-cancer activity. Cells are grown in 96 well plates and exposed to the test compound for 48 hours. Compounds are tested at a single concentration, which is 10^-5 M for most compounds. The reported endpoint is percent growth (GI% or GIPRCNT), where numbers from 0 - 100% represent growth inhibition, and numbers from -100% - 0 represent cell death. For example, a value of 40 represents 60% growth inhibition. A value of 0 means no net growth occurred over the course of the experiment. A value of -40 indicates 40% of cells at the beginning of the experiment died by the end of the experiment. A value of -100 means all cells are dead at the end of the experiment.
NCI-60 Human Tumor Cell Lines Screen was performed using the standard one-dose NCI protocol, which is described in more detail at https://dtp.cancer.gov/discovery_development/nci-60/default.htm.
Compounds with GIPRCNT values below 10 were considered active. Activity score was based on GIPRCNT using the following formula: […]
Score is 0 for GIPRCNT values of 100 or above, 50 for GIPRCNT values of 0, and 100 for GIPRCNT values of -100.
For `O=C(O)c1cn(C2CC2)c2cc(N3CCN(C(=O)/C=C/c4ccc(Cl)cc4)CC3)c(F)cc2c1=O`, the growth was 82.7%. For `COc1ccc(-c2nc(SCCC(C)C)nc(Nc3ccc(F)c(Cl)c3)c2C#N)cc1`, the growth was 102%. With `N=c1ccc2nc3ccc(N)cc3sc-2c1` the growth was 18.1%. For `CN(C)c1nc2c(N)ncnc2n1C1OC(CO)C(O)C1O` (stereo not given), the growth was 105%. `COc1ccc(Nc2ncccc2C(=O)NCc2cn(Cc3cccc(Oc4ccccc4)c3)nn2)cc1` gave a growth of 20.2%. Work on `COC(=O)c1cccc2c1N(C)c1c(cccc1C(=O)OC)CC2` yielded a growth of 101%. With `C=C1CC2(OC1=O)C(=O)N(CCCN1C(=O)C3(CC(=C)C(=O)O3)c3ccccc31)c1ccccc12` (stereo not given) the growth was 72.9%. `COc1ccc2[nH]c(C(=O)OCc3ccc4c(Cl)cc(Cl)c(O)c4n3)cc2c1` was tested, and the growth was -31% (active). `CCO/C=N/C1=C(C#N)C(c2ccc(Cl)cc2)c2c(c3ccc(C)cc3[nH]c2=O)O1` (stereo not given) was tested, and the growth was 97.1%. With `COc1ccc(S(=O)(=O)n2ccc(-c3ccc4c(c3)CCC(C)(C)O4)n2)cc1OC` the growth was 71.4%. `COc1cc(C(=O)/C=C/c2c(C)n([O-])c3ccc(C(F)(F)F)cc3[n+]2=O)cc(OC)c1OC` showed a growth of 91.4%. For `Nc1cccc(-c2nc3sccn3c2-c2ccnc(NCCNS(=O)(=O)c3ccc(C(F)(F)F)cc3)n2)c1`, the growth was 61.5%. With `CC(O)CN1CCCCC1` (stereo not given) the growth was 106%. With `Clc1ccccc1-c1nc2ccccc2[nH]1` the growth was 97.5%. Molecule `Cc1ccc(N2CCN(C(C)C(N)=O)CC2)cc1` (stereo not given) has a growth of 112%. For `COc1ccc(-c2nc(/C=N/Nc3cc(C)nc4ccc(Br)cc34)c(C)o2)cc1`, the growth was -90.4% (active). With `COc1cc2c(cc1OCCCN1CCN(CCCn3c4ccccc4c4ccccc43)CC1)N=C[C@@H]1CCCN1C2=O` the growth was -64.7% (active). `Cc1cc(C(C)(C)C)ccc1S` showed a growth of 112%. With `O=c1ccn(C2CC(O)C(O)C(CO)O2)c(=O)[nH]1` (stereo not given) the growth was 121%. For `COc1ccc(/C=C2/C(=O)NC(SCC(=O)N3CCN(c4cc5c(cc4F)c(=O)c(C(=O)O)cn5C4CC4)CC3)=NC2N)cc1OC` (stereo not given), the growth was 106%. Molecule `O=C1/C(=C/c2ccccc2)Oc2ccc(O)c(I)c21` has a growth of 98.8%. With `COc1cc(/C=C/C(=O)c2ccc(Nc3ncnc4cc(OC)c(OC)cc34)cc2)cc(OC)c1` the growth was 82.9%. Molecule `CCCCNC(=O)Oc1ccc(/C(=C(\C)c2ccccc2)c2ccc(OCCN(CC)CC)cc2)cc1` has a growth of 60.6%. Molecule `CCc1cnc(=S)n(-c2ccccc2)c1` has a growth of 109%. `Fc1ccc(Nc2nc(NCCNc3ccnc4cc(Cl)ccc34)nc(N3CCOCC3)n2)cc1` was tested, and the growth was 78.6%. `COc1ccc2[nH]c(=O)c3c4ccccc4cn3c2c1` gave a growth of 10.4%. `COc1cc2c(cc1OCCCCCn1c3ccccc3c3ccccc31)N=C[C@@H]1CCCN1C2=O` was tested, and the growth was -11.4% (active). With `COc1ccc(Cn2cc3c(c2-c2cc(OC)c(OC)c(OC)c2)CCc2cnoc2-3)cc1` the growth was 11.1%. `NC(=S)N/N=C(/CCN1CCCC1)CC(C1=C(O)C2=CCCCC2OC1=O)c1ccccc1` (stereo not given) gave a growth of 102%. With `C=C1CCC2C3(C)COC(c4ccc(N(C)C)cc4)OC3CCC2(C)C1C/C=C1/C(=O)OCC1O` (stereo not given) the growth was 54.6%. Molecule `O=C([O][Sn]([O]C(=O)c1ccccn1)([c]1ccccc1)[c]1ccccc1)c1ccccn1` has a growth of 97.4%. With `Cc1ccc(Cc2c(C=O)nc(N)[nH]c2=O)c2ccccc12` the growth was 102%. Work on `O=C(c1ccccc1)c1c(/C=C/c2ccccc2)c2ccccc2[nH]c1=O` yielded a growth of 96%. `O=S(=O)(NCCCNc1nccc(-n2ccc3cccnc32)n1)c1cccc(C(F)(F)F)c1` showed a growth of 98%. Work on `Cc1ccc2nc(-c3cc4c([nH]c5ccccc54)c(-c4ccc(F)c(F)c4)n3)[nH]c2c1` yielded a growth of 72.4%. `COc1ccc(Nc2[nH]n3c(=O)cc(C)nc3c2C(N)=O)c(OC)c1` was tested, and the growth was 101%. `COc1cc(-c2nn(-c3cccc(NC(=O)c4ccc(Cl)c(C(F)(F)F)c4)c3)cc2-c2ccncc2)ccc1Cl` gave a growth of 28.8%. For `COc1cc(Cn2cc3c(c2)-c2oncc2CC3)cc(OC)c1OC`, the growth was 3.04% (active). `COc1ccc(-c2cnoc2-c2ccc(OC)cc2O)cc1` was tested, and the growth was 19.2%. In the case of `COc1ccc(-c2cnnn2-c2nonc2-n2cccc2)cc1OC`, the growth is reported as 31.7%.
